# Structures can show the parent of a compound that is named as a salt. The campaign covered roughly 1,800 compounds. About 50 (3%) showed activity. The list comes from a sample in which actives are over-represented; it also holds similar structures and randomly drawn compounds. A number with no mark means an inactive call.
# System: mouse p16Ink4a+/- lung fibroblasts (INKBRITE, bleomycin-injured)
# Assay: percentage of GFP+ (p16Ink4a+) fibroblasts among all cells in well; higher = less depletion of p16Ink4a+ cells, active = 20 or less
# Settings: 1 µM; 3 days
row,Structure (SMILES),percentage of GFP+
1,O=C[C@H](O)[C@@H](O)[C@H](O)[C@H](O)CO [D-glucose],42.5%
2,CNCC[C@H](Oc1cccc2ccccc12)c1cccs1 [Duloxetine],33.8%
3,CC(C)(C)c1cc(C(C)(C)C)c(NC(=O)c2cnc3ccccc3c2O)cc1O [Ivacaftor],38%
4,CCCOc1ccc(C(=O)OCCN(CC)CC)cc1N [Proparacaine],37.1%
5,CC(C)c1c(C(=O)Nc2ccccc2)c(-c2ccccc2)c(-c2ccc(F)cc2)n1CC[C@@H](O)C[C@@H](O)CC(=O)O [Atorvastatin],41.6%
6,CCOC(=O)N1CCC(=C2c3ccc(Cl)cc3CCc3cccnc32)CC1 [Loratadine],54.5%
7,N#C/C(=C\c1ccc(O)c(O)c1)C(=O)NCc1ccccc1 [Tyrphostin Ag 490],42.9%
8,CC[C@]1(O)C[C@@H]2CN(CCc3c([nH]c4ccccc34)[C@@](C(=O)OC)(c3cc4c(cc3OC)N(C=O)[C@@H]3C45CCN4CC=C[C@](CC)([C@H]45)[C@@H](OC(C)=O)[C@]3(O)C(=O)OC)C2)C1 (stereo partly drawn) [Vincristine],16.5% (active)
9,Cc1cccc(CC(=O)N2CCc3c2ccc(-c2cn(C)c4ncnc(N)c24)c3F)n1,45%
10,Nc1ccccc1NC(=O)c1ccc(CNC(=O)OCc2cccnc2)cc1 [Entinostat],32%
11,Cn1cc(CNCC2CCN(c3ncc(C(=O)NO)cn3)CC2)c2ccccc21 [Quisinostat],1.92% (active)
12,COc1cc(/C=C/C(=O)/C=C(O)/C=C/c2ccc(O)c(OC)c2)ccc1O,38.1%
13,COC1=C(OC)C(=O)C(CCCCCCCCCCO)=C(C)C1=O [Idebenone],43.7%
14,C[C@H](NC(=O)/C(C#N)=C/c1cccc(Br)n1)c1ccccc1,43%
15,N=C(N)NC(=O)c1nc(Cl)c(N)nc1N [Amiloride],33.1%
16,CCCCOc1ccc(C(=O)CCN2CCCCC2)cc1 [Dyclonine],47.1%
17,CC(C)(C)c1cc(/C=C(\C#N)C(N)=S)cc(C(C)(C)C)c1O [Tyrphostin],50.3%
18,COc1ccc(C[C@H](NC(=O)[C@H](C)NC(=O)CN2CCOCC2)C(=O)N[C@@H](Cc2ccccc2)C(=O)[C@]2(C)CO2)cc1,11.6% (active)
19,CC(C)OC(=O)OCOP(=O)(CO[C@H](C)Cn1cnc2c(N)ncnc21)OCOC(=O)OC(C)C [Tenofovir Disoproxil],37.9%
20,CNC(=O)c1c(F)cccc1Nc1nc(Nc2cc3c(cc2OC)CCN3C(=O)CN(C)C)nc2[nH]ccc12,50.1%
21,O=C(Nc1cc(C(F)(F)F)cc(C(F)(F)F)c1)c1cc(Cl)ccc1O,42.4%

row,Structure (SMILES),percentage of GFP+
1,CC1(C)CC(=O)c2c(C(F)(F)F)nn(-c3ccc(C(N)=O)c(N[C@H]4CC[C@H](O)CC4)c3)c2C1,6.92% (active)
2,CC1(C)CC(=O)c2c(C(F)(F)F)nn(-c3ccc(C(N)=O)c(N[C@H]4CC[C@H](OC(=O)CN)CC4)c3)c2C1,6.23% (active)
3,Cn1c(=O)n(-c2ccc(C(C)(C)C#N)cc2)c2c3cc(-c4cnc5ccccc5c4)ccc3ncc21 [Dactolisib],36%
4,CC(C)(C)c1ccc(C(=O)CCCN2CCC(OC(c3ccccc3)c3ccccc3)CC2)cc1 [Ebastine],56.5%
5,Nc1nc(O)c2ncn(COCCO)c2n1 [Aciclovir],45.4%
6,O=C(/C=C/c1ccccc1)NC(NC(=S)Nc1ccc(Cl)cc1)C(Cl)(Cl)Cl (stereo unspecified),58.3%
7,COc1cc2nccc(Oc3ccc(NC(=O)C4(C(=O)Nc5ccc(F)cc5)CC4)cc3)c2cc1OC [Cabozantinib],29.6%
8,CC(C)c1cc(C(=O)N2Cc3ccc(CN4CCN(C)CC4)cc3C2)c(O)cc1O [Onalespib],9.46% (active)
9,Cc1cc(C#N)cc(C)c1Oc1nc(Nc2ccc(C#N)cc2)nc(N)c1Br [Etravirine],35%
10,CO/N=C(/C(=O)N[C@H]1C(=O)N2C(C(=O)O)=C(Cn3ccc(=N)n3CCO)CS[C@H]12)c1csc(N)n1 [Cefoselis Sulfate],17.3% (active)
11,CCN1/C(=C/C(C)=O)Sc2ccc(OC)cc21,50.3%
12,c1coc(CNc2ncnc3[nH]cnc23)c1 [Kinetin],41.6%
13,CCCC(C)NC(=O)c1ccc(Cl)c(Cl)c1 (stereo unspecified),45.8%
14,CO/C(O)=C1\C(C)=NC(C)=C(C(=O)O[C@@H]2CCCN(Cc3ccccc3)C2)[C@@H]1c1cccc([N+](=O)[O-])c1 [Benidipine],41.8%
15,CC(C)n1c(/C=C/[C@@H](O)C[C@@H](O)CC(=O)O)c(-c2ccc(F)cc2)c2ccccc21 [Fluvastatin],19.7% (active)
16,O=C(Cc1ccc(-c2ccc(OCCN3CCOCC3)cc2)cn1)NCc1ccccc1,30.9%
17,"COc1ccc(CNC(=O)Nc2ncc([N+](=O)[O-])s2)cc1 [N-(4-Methoxybenzyl)-N'-(5-Nitro-1,3-Thiazol-2-Yl)Urea]",43.1%
18,Nc1nccc(Oc2ccc(NC(=O)c3cncc(-c4ccc(F)cc4)c3O)cc2F)c1Cl,49.5%
19,COC(=O)[C@H](c1ccccc1Cl)N1CCc2sccc2C1 [Clopidogrel],36.5%
20,Nc1ccn([C@@H]2O[C@H](CO)[C@@H](O)C2(F)F)c(=O)n1 [Gemcitabine],17.1% (active)
21,O=C(NC1CCOCC1)c1ccc(-c2cc(-c3c[nH]nc3-c3ccccn3)ccn2)cc1,40.4%

row,Structure (SMILES),percentage of GFP+
1,CN1CCN(CCCN2c3ccccc3Sc3ccc(C(F)(F)F)cc32)CC1 [Trifluoperazine],52%
2,O=C(/C=C\n1cnc(-c2cc(C(F)(F)F)cc(C(F)(F)F)c2)n1)NNc1cnccn1 [Selinexor (KPT-330)],14.7% (active)
3,Cc1nc(O)c(C#N)cc1-c1ccncc1 [Milrinone],37.8%
4,O=S(=O)(c1cccc2cnccc12)N1CCCNCC1 [Fasudil Hydrochloride],48.7%
5,"CCCN1CCCC[C@H]1C(=O)Nc1c(C)cccc1C [Ropivacaine, Ropivacaine Hydrochloride]",46%
6,Cc1[nH]c2ccccc2c1CCNC(=O)c1cccs1 [N-[2-(2-methyl-1H-indol-3-yl)ethyl]thiophene-2-carboxamide],39.3%
7,COc1cc(NC(=O)c2ccc(-c3ccc(Cl)cc3)o2)cc(OC)c1,52%
8,C#Cc1cccc(Nc2ncnc3cc(OC)c(OCCCCCCC(=O)NO)cc23)c1,37.4%
9,N#Cc1ccc2[nH]c(O)c(-c3ccc(CN4CCOCC4)cn3)c2c1,40.8%
10,CC(=O)N1CCN(CCOc2ccc(C3CCN(C4=Nn5c(nnc5C(F)(F)F)CC4)CC3)cc2)CC1,43.8%
11,CC(=O)SCC(Cc1ccccc1)C(=O)NCC(=O)OCc1ccccc1 (stereo not drawn) [Racecadotril],45%
12,CCCCCCCCCCCC1=C(O)C(O)=CC(=O)C1=O [Embelin],51.4%
13,COc1ccc(-c2cc(=O)c3c(O)cc(O)cc3o2)cc1O [Diosmetin],42.4%
14,OC[C@H]1O[C@@H](n2cnc3c(O)ncnc32)[C@H](O)[C@@H]1O [Inosine],47.7%
15,CN1CCN(C2=Nc3ccccc3Oc3ccc(Cl)cc32)CC1 [Loxapine],51.2%
16,CO[C@H]1C[C@@H]2CC[C@@H](C)[C@@](O)(O2)C(=O)C(=O)N2CCCC[C@H]2C(=O)O[C@H]([C@H](C)C[C@@H]2CC[C@@H](O)[C@H](OC)C2)CC(=O)[C@H](C)/C=C(\C)[C@@H](O)[C@@H](OC)C(=O)[C@H](C)C[C@H](C)/C=C/C=C/C=C/1C [Rapamycin],37.8%
17,COc1ccc(-c2ccc3c(N4CCOCC4)nc(N4C[C@@H](C)O[C@@H](C)C4)nc3n2)cc1CO,23.7%
18,COC(=O)c1ccc2c(/C(=N/c3ccc(N(C)C(=O)CN4CCN(C)CC4)cc3)c3ccccc3)c(O)[nH]c2c1 [Nintedanib],25.4%
19,OC1(c2ccc(Cl)c(C(F)(F)F)c2)CCN(CCCC(c2ccc(F)cc2)c2ccc(F)cc2)CC1 [Penfluridol],55.9%

# From the supplement of paper PMC11060735
